# Test results taken from the supplement of paper PMC9446081.
# About 220 (0.56%) of roughly 39,000 compounds showed activity. This is one part of a sample in which actives are shown more often than they occur.
# Test system: Escherichia coli K-12 BW25113
# Experiment: relative growth (OD600 normalised to plate interquartile mean) (fraction); higher = less growth inhibition, active = 0.2 or less
# Settings: 50 µM; LB; incubation time: overnight (16-24 h)
# 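Further: Wild-type cells incubated without shaking, value is the mean of two biological replicates.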
row,Structure (SMILES),relative growth
1,COc1ccc(S(=O)(=O)N2C[C@H](O)COC[C@@H]3O[C@@H](CC(=O)NCCCN4CCOCC4)CC[C@H]32)cc1,0.999 (inactive)
2,C[C@@H]1CN([C@@H](C)CO)C(=O)c2cc(NS(=O)(=O)c3ccc(Cl)cc3)ccc2O[C@@H](C)CCCCO[C@H]1CN(C)Cc1ccncc1,1.01 (inactive)
3,CCCCCCCCCCCCCCCC[N+](C)(C)Cc1ccccc1.[Cl-],0.0933 (active)
4,C=CC1=C(C(=O)O)N2C(=O)[C@@H](NC(=O)/C(=N\OCC(=O)O)c3csc(N)n3)[C@H]2SC1,0.0479 (active)
5,O=C(NCc1ccccc1)[C@@H]1c2ccccc2C(=O)N(Cc2ccccc2C(F)(F)F)[C@H]1c1ccc(CO)cc1,1 (inactive)
6,Cc1noc(C)c1NC(=O)N(C)C[C@@H]1Oc2c(NC(=O)Nc3ccc(C(F)(F)F)cc3)cccc2C(=O)N([C@@H](C)CO)C[C@@H]1C,0.943 (inactive)
7,CCCCCCCCCCCCCCCCCCCC(=O)N[C@H]1CC[C@@]2(C)[C@@H](C1)C[C@@H](O)[C@@H]1[C@@H]2C[C@H](O)[C@]2(C)[C@@H]([C@H](C)CCC(=O)O)CC[C@@H]12,1.02 (inactive)
8,Cc1noc(C)c1NC(=O)Nc1ccc2c(c1)C(=O)N([C@H](C)CO)C[C@@H](C)[C@@H](CN(C)C(=O)NC1CCCCC1)OCCCC[C@H](C)O2,1.02 (inactive)
9,C[C@@H]1CN([C@@H](C)CO)C(=O)Cc2cc(NC(=O)Cc3ccccc3)ccc2O[C@@H]1CN(C)Cc1ccc(Oc2ccccc2)cc1,0.987 (inactive)
10,C[C@H](CO)N1C[C@H](C)[C@@H](CN(C)Cc2ccncc2)Oc2c(NS(=O)(=O)c3ccc(F)cc3)cccc2C1=O,1 (inactive)
11,O=C1NCCN1c1cccnc1,1.01 (inactive)
12,C[C@@H]1CN([C@H](C)CO)C(=O)c2cc(NC(=O)c3ccncc3)ccc2O[C@@H](C)CCCCO[C@H]1CN(C)Cc1ccc(C(F)(F)F)cc1,1 (inactive)
13,C[C@@H]1CN([C@@H](C)CO)C(=O)c2cccc(NC(=O)c3ccc(-c4nccs4)cc3)c2O[C@H]1CN(C)C(=O)Nc1cccc2ccccc12,0.886 (inactive)
14,COc1ccc2c3c(n(c2c1)C)[C@@H](CO)N(C[C@]13CN(C1)C(=O)CN1CCOCC1)C(=O)Nc1ccc(cc1)F,0.977 (inactive)
15,CC(=O)O.N=C(N)NN=Cc1c(Cl)cccc1Cl,0.885 (inactive)
16,COc1ccc(NC(=O)N(C)C[C@H]2Oc3c(NS(=O)(=O)c4c(C)noc4C)cccc3C(=O)N([C@H](C)CO)C[C@H]2C)cc1,0.994 (inactive)
17,C[C@@H]1CN([C@H](C)CO)C(=O)c2cc(NS(=O)(=O)c3ccc(F)cc3)ccc2O[C@@H](C)CCCCO[C@@H]1CN(C)Cc1ccc(C(=O)O)cc1,1 (inactive)
18,CCCCNc1ccccc1,0.996 (inactive)
19,Cc1cc(C(=O)Nc2cccc3c2O[C@@H](CN(C)C(=O)Nc2ccc4c(c2)OCO4)[C@@H](C)CN([C@@H](C)CO)C3=O)n(C)n1,0.987 (inactive)
20,CON=C(C(=O)NC1C(=O)N2C(C(=O)[O-])=C(COC(N)=O)CSC12)c1ccco1.[Na+] (stereo not given),0.0464 (active)
21,CN1C(=O)c2cc(NC(=O)c3cccs3)ccc2OC[C@@H]2O[C@H](CC(=O)NCCN3CCCCC3)CC[C@H]21,1.02 (inactive)
22,CC(O)C1C(=O)N2C(C(=O)O)=C(SC3CNC(C(=O)N(C)C)C3)C(C)C12 (stereo not given),0.0517 (active)

row,Structure (SMILES),relative growth
1,[N-]=[N+]=Nc1ccccc1C[C@@]1(C(=O)NC[C@@H](O)CO)N=C(c2ccc(OCCCO)cc2)O[C@@H]1c1ccccc1,1 (inactive)
2,COc1ccc(CN(C)C[C@@H]2Oc3c(NC(=O)c4cc(C)nn4C)cccc3C(=O)N([C@@H](C)CO)C[C@H]2C)cc1,0.957 (inactive)
3,C[C@@H]1CN([C@@H](C)CO)C(=O)c2cc(NC(=O)Nc3ccc(C(F)(F)F)cc3)ccc2O[C@H]1CN(C)C(=O)Nc1cccc2ccccc12,1.01 (inactive)
4,CN(C)c1ccc(O)c2c1C[C@H]1C[C@H]3[C@H](N(C)C)C(=O)C(C(N)=O)=C(O)[C@@]3(O)C(=O)[C@H]1C2=O,0.184 (active)
5,CCC=C(C(=O)NC1C(=O)N2C(C(=O)OCOC(=O)C(C)(C)C)=C(COC(N)=O)CSC12)c1csc(N)n1.Cl (stereo not given),0.0724 (active)
6,NCc1ccccc1-n1cccn1,1 (inactive)
7,C[C@@H]1CN([C@H](C)CO)C(=O)c2cc(NC(=O)C3CCCCC3)ccc2O[C@@H](C)CCCCO[C@@H]1CN(C)S(=O)(=O)c1cccs1,0.933 (inactive)
8,Cc1c(-c2ccccc2)n(C[C@@H](O)CN)c2ccccc12,0.892 (inactive)
9,C[C@H](CO)N1C[C@H](C)[C@H](CN(C)C(=O)c2ccncc2)OCCCC[C@H](C)Oc2ccc(NS(C)(=O)=O)cc2C1=O,1.02 (inactive)
10,CS(=O)(=O)c1ccc(C(O)C(CF)NC(=O)C(Cl)Cl)cc1 (stereo not given),0.0463 (active)
11,C[C@H](NC(=O)C[C@@H]1C=C[C@H](NC(=O)CN2CCOCC2)[C@H](CO)O1)c1ccccc1,1.02 (inactive)
12,COC1=C(OC)C(=O)C(CCCCCCCCCC[P+](c2ccccc2)(c2ccccc2)c2ccccc2)=C(C)C1=O,0.0727 (active)
13,CC1=C(C(=O)O)N2C(=O)[C@@H](NC(=O)[C@@H](N)c3ccc(O)cc3)[C@H]2SC1,0.999 (inactive)
14,C[C@H](CO)N1C[C@H](C)[C@H](CN(C)Cc2ccc(C(=O)O)cc2)Oc2ccc(NC(=O)CCCN(C)C)cc2C1=O,1.01 (inactive)
15,Cc1n[nH]c(=S)n1N,0.968 (inactive)
16,Cc1noc(C)c1NC(=O)N(C)C[C@@H]1Oc2ncc(C#CCN(C)C)cc2C(=O)N([C@H](C)CO)C[C@@H]1C,0.979 (inactive)
17,CC(=O)On1cc(F)c(=O)[nH]c1=O,0.0691 (active)
18,C[C@H]1CN([C@@H](C)CO)C(=O)c2cccc(NS(=O)(=O)c3cccs3)c2O[C@@H]1CN(C)S(=O)(=O)c1ccc(F)cc1,1.02 (inactive)
19,O=C(/C=C/c1cccc(-c2cn(-c3cccc(C(=O)N4CCC5(CC4)C(=O)NCN5c4ccccc4)c3)nn2)c1)NO,0.972 (inactive)
20,CCN1CCN(c2cc3c(cc2F)c(=O)c(C(=O)O)cn3C2CC2)CC1,0.0449 (active)
21,C[C@@H]1CN([C@H](C)CO)C(=O)c2cc(NC(=O)NC3CCCCC3)ccc2O[C@@H](C)CCCCO[C@H]1CN(C)Cc1ccncc1,1.02 (inactive)
22,CCC1OC(=O)C(C)C(OC2CC(C)(OC)C(O)C(C)O2)C(C)C(OC2OC(C)CC(N(C)C)C2O)C(C)(O)CC(C)C(=O)C(C)C(O)C1(C)O.CCCCCCCCCCCCCCCCCC(=O)O (stereo not given),0.665 (inactive)

row,Structure (SMILES),relative growth
1,O=C(C[C@H]1C[C@@H]2c3cc(NC(=O)C4CCOCC4)ccc3O[C@@H]2[C@@H](CO)O1)NCc1cc(F)ccc1F,0.984 (inactive)
2,O=C(O)c1cccc(-c2ccco2)c1,1.01 (inactive)
3,CNC1C(OC2OC(CO)C(N)C(O)C2O)OC2CC(N)C(OC3C(N)CC(N)C(O)C3O)OC2C1O.O=S(=O)(O)O (stereo not given),1.2 (inactive)
4,Cc1cc(C)c(NC(=O)[C@@H](N)Cc2ccccc2)c(Cl)c1,1.02 (inactive)
5,COc1ccc(C2=C(N)C(=O)NC2=O)cc1OC,0.93 (inactive)
6,Cc1ccc(S(=O)(=O)N[C@H]2CC[C@H](CC(=O)N3CCC(Cc4ccccc4)CC3)O[C@H]2CO)cc1,1.02 (inactive)
7,O=C(C1CC1)N1CCN(c2ncccn2)CC1,0.991 (inactive)
8,C[C@@H]1CN([C@@H](C)CO)C(=O)CCCn2nncc2CO[C@@H]1CN(C)S(=O)(=O)c1ccc(Oc2ccccc2)cc1,1.02 (inactive)
9,C[C@H](CO)N1C[C@H](C)[C@H](CN(C)C(=O)c2cccc(F)c2)Oc2cc(-c3cccnc3)ccc2S1(=O)=O,1.03 (inactive)
10,C[C@@H]1CN([C@@H](C)CO)C(=O)Cc2cc(NC(=O)Cc3cn(C)c4ccccc34)ccc2O[C@H]1CN(C)Cc1ccc(C(F)(F)F)cc1,1.02 (inactive)
11,O=C(NCC[C@@H]1CC[C@H](NS(=O)(=O)c2cccc(F)c2)[C@@H](CO)O1)C1CC1,0.987 (inactive)
12,CN[C@H]1CC[C@@H](c2ccc(Cl)c(Cl)c2)c2ccccc21,0.868 (inactive)
13,COCCCNC(=O)[C@@H]1c2ccccc2C(=O)N(Cc2cc(C(F)(F)F)cc(C(F)(F)F)c2)[C@H]1c1ccc(CO)cc1,0.859 (inactive)
14,O=C(Oc1ccc(Cl)cc1)c1sc2ccccc2c1Cl,1.05 (inactive)
15,COc1ccc(CNC(=O)C[C@@H]2CC[C@H]3[C@@H](COc4ccc(NC(=O)C5CC5)cc4C(=O)N3C)O2)cc1,1.03 (inactive)
16,CN1CCN(c2c(F)cc3c(=O)c(C(=O)O)cn4c3c2SCC4)CC1,0.0436 (active)
17,C[C@H](CO)N1C[C@H](C)[C@@H](CN(C)Cc2ccc(Oc3ccccc3)cc2)Oc2c(NC(=O)Nc3ccc(C(F)(F)F)cc3)cccc2C1=O,0.795 (inactive)
18,NC1(C(=O)O)CC1,0.988 (inactive)
19,Oc1ccc(Cl)c2cccnc12,0.0534 (active)
20,C[C@@H]1CN([C@H](C)CO)C(=O)c2cc(-c3cccc(C(=O)N(C)C)c3)cnc2O[C@@H]1CN(C)S(=O)(=O)c1ccccc1,0.987 (inactive)
21,CO[C@@H]1CN(C)C(=O)c2cc(NC(=O)c3ccccc3)ccc2OC[C@@H](C)N(C(=O)CN(C)C)C[C@@H]1C,0.926 (inactive)
